The values below come from PubChem BioAssay (Tox21).

Assay [1] is described as follows: qHTS assay to identify small molecule antagonists of the thyroid receptor (TR) signaling pathway (AID 743065). For activity, negative = inhibition: series mostly up to about 70 µM. Note: nearly all actives have a fitted effect of over 55% in size. Note: potency is the fitted concentration of half-maximal effect. In short, it runs like this:
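GH3.TRE-Luc rat pituitary cells (two TREs driving luciferase) were dosed with compound, then stimulated with 1 nM T3 (final) for 23.5 h at 37 C. ONE-Glo luminescence was the read-out, with CellTiter-Fluor fluorescence as the cytotoxicity counter-screen.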
A general note: qHTS replaces the single test concentration by a dilution series.

Assay [2] deals with thyroid hormone receptor (rat, GH3 cells). As to the kind of experiment: qHTS assay to identify small molecule agonists of the thyroid receptor (TR) signaling pathway (AID 743066; calls by dose curve).
The target in assay [3] is Estrogen receptor (Homo sapiens) (UniProt P03372). As to the kind of experiment: qHTS assay to identify small molecule antagonists of the estrogen receptor alpha (ER-alpha) signaling pathway (AID 743069; active = well fitted curve in the direction sought with a large enough effect in the signal ratio in the repeat runs, not every such curve was filed as active; the % refers to the signal ratio). In short, it runs like this:
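Reporter cells (ER-alpha-bla, HEK293 background) are conditioned overnight in stripped-serum medium (2% charcoal-stripped FBS). Compound and 17beta-estradiol exposure runs 18 hr at 37C, 5% CO2.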

Assay [4] can be described thus: qHTS assay to identify small molecule antagonists of the estrogen receptor alpha (ER-alpha) signaling pathway - cell viability counter screen (AID 743074; calls by dose curve;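 note: HEK293 cells carrying ER-alpha-UAS-bla reporter stimulated with 17beta-estradiol; nearly all actives have a fitted effect of over 45% in size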).
In assay [5] the target is Estrogen receptor (Homo sapiens) (UniProt P03372). The experiment in a line: qHTS assay to identify small molecule agonists of the estrogen receptor alpha (ER-alpha) signaling pathway (AID 743075; calls by dose curve;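 note: HEK293 GripTite cells with ER-alpha and UAS-driven beta-lactamase reporter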; note: potency is the fitted concentration of half-maximal effect).
Estrogen receptor (Homo sapiens), sequence (P03372 whole entry, looked up): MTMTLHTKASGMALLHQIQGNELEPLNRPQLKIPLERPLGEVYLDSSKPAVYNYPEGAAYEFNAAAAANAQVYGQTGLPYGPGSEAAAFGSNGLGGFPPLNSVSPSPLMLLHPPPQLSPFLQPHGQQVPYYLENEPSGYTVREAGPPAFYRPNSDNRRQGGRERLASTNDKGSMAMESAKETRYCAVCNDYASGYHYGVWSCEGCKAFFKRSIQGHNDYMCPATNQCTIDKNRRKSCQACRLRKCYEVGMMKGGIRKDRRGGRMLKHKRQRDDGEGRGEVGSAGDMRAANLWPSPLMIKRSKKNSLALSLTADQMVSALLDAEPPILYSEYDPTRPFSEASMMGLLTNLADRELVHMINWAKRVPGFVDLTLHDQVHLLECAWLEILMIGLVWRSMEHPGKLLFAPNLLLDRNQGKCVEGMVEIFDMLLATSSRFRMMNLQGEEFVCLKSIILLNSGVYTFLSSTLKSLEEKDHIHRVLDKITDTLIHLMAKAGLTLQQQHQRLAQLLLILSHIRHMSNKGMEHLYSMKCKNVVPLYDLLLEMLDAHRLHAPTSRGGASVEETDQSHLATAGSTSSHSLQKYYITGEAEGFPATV
The target is the same in assay [6]. As to the kind of experiment: qHTS assay to identify small molecule agonists of the estrogen receptor alpha (ER-alpha) signaling pathway using the BG1 cell line (AID 743079). Note: nearly all actives have a fitted effect of over 20% in size. Note: potency is the fitted concentration of half-maximal effect.
Assay [7] is described as follows: qHTS assay to identify small molecule antagonists of the estrogen receptor alpha (ER-alpha) signaling pathway using the BG1 cell line (AID 743080; calls by dose curve;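 note: BG1 cells stimulated with 17beta-estradiol alongside compound; series mostly up to about 70 µM; nearly all actives have a fitted effect of over 25% in size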). The procedure, abridged:
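Readout is ONE-Glo luminescence, taken 30 min at room temperature after reagent addition, preceded by a CellTiter-Fluor viability read; BG1-Luc-4E2 cells had received compound and 17beta-estradiol for 21.5 h at 37 C.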

A short description of assay [8]: qHTS assay to identify small molecule antagonists of the estrogen receptor alpha (ER-alpha) signaling pathway using the BG1 cell line - cell viability counter screen (AID 743081).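 Note: compound given together with 17beta-estradiol as the ER stimulus; series mostly up to about 70 µM; nearly all actives have a fitted effect of over 45% in size.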
A further assay addresses Aromatase (Homo sapiens) (UniProt P11511). The experiment in a line: qHTS assay to identify aromatase inhibitors (AID 743083). Note: series mostly up to about 70 µM; nearly all actives have a fitted effect of over 55% in size.
The nature of assay [9]: qHTS assay to identify aromatase inhibitors - cell viability counter screen (AID 743084).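 Note: cells stimulated with testosterone during compound exposure; nearly all actives have a fitted effect of over 55% in size.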
The target of assay [10] is Aryl hydrocarbon receptor (Homo sapiens) (UniProt P35869). The experiment in a line: qHTS assay to identify small molecule that activate the aryl hydrocarbon receptor (AhR) signaling pathway (AID 743085).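 For activation: HG2L7.5c1 human HepG2 liver cells with stably integrated DRE-driven firefly reporter; series mostly up to about 70 µM.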 Note: nearly all actives have a fitted effect of over 15% in size. Note: potency is the fitted concentration of half-maximal effect. The procedure, abridged: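 Steps: seed HepG2-AhR-luc cells; allow 5 h at 37C; pin-transfer test compound or vehicle; incubate 24 h at 37C; add viability dye (30 min, 37C) and read fluorescence; add luciferase substrate (30 min, RT) and read luminescence.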
Aryl hydrocarbon receptor (Homo sapiens), sequence (P35869 whole entry, looked up): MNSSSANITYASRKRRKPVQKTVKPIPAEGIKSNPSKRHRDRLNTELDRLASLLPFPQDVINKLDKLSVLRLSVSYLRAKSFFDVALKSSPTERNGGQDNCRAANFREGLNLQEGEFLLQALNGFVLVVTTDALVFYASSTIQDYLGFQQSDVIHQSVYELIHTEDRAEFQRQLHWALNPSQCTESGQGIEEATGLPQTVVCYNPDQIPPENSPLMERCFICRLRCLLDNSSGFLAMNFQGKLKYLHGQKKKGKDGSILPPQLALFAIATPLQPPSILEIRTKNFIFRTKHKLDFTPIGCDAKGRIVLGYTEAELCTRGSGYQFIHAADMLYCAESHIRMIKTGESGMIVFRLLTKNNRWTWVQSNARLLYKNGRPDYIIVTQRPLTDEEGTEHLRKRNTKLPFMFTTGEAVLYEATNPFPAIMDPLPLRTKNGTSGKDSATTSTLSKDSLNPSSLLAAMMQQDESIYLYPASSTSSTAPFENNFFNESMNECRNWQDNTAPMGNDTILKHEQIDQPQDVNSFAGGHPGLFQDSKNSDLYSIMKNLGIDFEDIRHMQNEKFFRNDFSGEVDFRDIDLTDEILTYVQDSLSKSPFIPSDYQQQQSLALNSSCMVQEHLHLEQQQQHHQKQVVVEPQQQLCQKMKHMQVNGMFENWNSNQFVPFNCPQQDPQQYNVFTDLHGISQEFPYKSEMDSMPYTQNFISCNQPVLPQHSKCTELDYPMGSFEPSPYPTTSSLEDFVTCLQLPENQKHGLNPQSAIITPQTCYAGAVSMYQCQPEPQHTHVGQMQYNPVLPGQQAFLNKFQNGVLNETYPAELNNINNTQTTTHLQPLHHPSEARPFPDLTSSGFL

Assay [11] is described as follows: qHTS assay to identify small molecule that activate the aryl hydrocarbon receptor (AhR) signaling pathway - cell viability counter screen (AID 743086).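 Note: HepG2 liver cells carrying the AhR DRE luciferase reporter; series mostly up to about 70 µM; nearly all actives have a fitted effect of over 45% in size.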 The procedure, abridged: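 HepG2-AhR-luc (HG2L7.5c1) cells, 4000/well, treated 24 h at 37 C with compound; viability measured as CellTiter-Fluor fluorescence after 30 min in the same wells as the luciferase read.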

The target in assay [12] is Peroxisome proliferator-activated receptor gamma (Homo sapiens) (UniProt P37231). The experiment in a line: qHTS assay to identify small molecule agonists of the peroxisome proliferator-activated receptor gamma (PPARg) signaling pathway (AID 743094; active = well fitted activation curve with a large enough effect in the signal ratio in the repeat runs, not every such curve was filed as active; the % refers to the signal ratio). In short, it runs like this:
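Compounds dissolved in DMSO were added to PPARg UAS-bla HEK293H cells for 17 h at 37C, and reporter expression was quantified by fluorescence intensity after 1 h with LiveBLAzer B/G FRET substrate.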

Assay [13] in a line: qHTS assay to identify small molecule antagonists of the peroxisome proliferator-activated receptor gamma (PPARg) signaling pathway - cell viability counter screen (AID 743194). Note: nearly all actives have a fitted effect of over 55% in size. In short, it runs like this: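 Cytotoxicity counter screen in PPARg-bla HEK293H cells, same wells as reporter assay. Compounds plus 50 nM rosiglitazone (final) for 17 h at 37 C, then viability read by CellTiter-Glo luminescence.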

Assay [14] is described as follows: qHTS assay for small molecule agonists of the antioxidant response element (ARE) signaling pathway (AID 743202; active = well fitted activation curve with a large enough effect in the signal ratio in the repeat runs, not every such curve was filed as active; the % refers to the signal ratio). In short, it runs like this:
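Agonist mode reporter screen: HepG2 cells with ARE-controlled beta-lactamase are incubated with test compounds for 16 h at 37 C, and beta-lactamase activity is measured as fluorescence of cleaved B/G FRET substrate.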

Assay [15] is described as follows: qHTS assay for small molecule agonists of the antioxidant response element (ARE) signaling pathway - cell viability counter screen (AID 743203; calls by dose curve; note: nearly all actives have a fitted effect of over 55% in size). In short, it runs like this:
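Following 16 hrs of compound treatment at 37C, HepG2 cells with an ARE-controlled beta-lactamase gene were lysed with CellTiter-Glo. Luminescence was read after 30 min at room temperature.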

The nature of assay [16]: qHTS assay for small molecule activators of the heat shock response signaling pathway - cell viability counter screen (AID 743209). Note: nearly all actives have a fitted effect of over 50% in size. In short, it runs like this:
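Readout: CellTiter-Glo luminescence, 30 min at room temperature. System: HSE-bla HeLa cells, 1500/well, plated overnight. Treatment: compounds in DMSO, 5 h at 37 C.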

Assay [17] in a line: qHTS assay for small molecule activators of the heat shock response signaling pathway (AID 743210; active = well fitted activation curve with a large enough effect in the signal ratio in the repeat runs, with a control signal flat, not every such curve was filed as active; the % refers to the signal ratio;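 note: HeLa cells with beta-lactamase reporter driven by heat shock elements; series mostly up to about 63 µM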). In short, it runs like this:
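Quantitative high-throughput format using an engineered HeLa line in which heat shock response elements drive beta-lactamase; after 5 h with compound, cells received a B/G FRET substrate and fluorescence was read.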

The nature of assay [18]: qHTS assay to identify small molecule agonists of the peroxisome proliferator-activated receptor delta (PPARd) signaling pathway - cell viability counter screen (AID 743211). Note: nearly all actives have a fitted effect of over 55% in size. In short, it runs like this: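 Viability of GeneBLAzer PPARd UAS-bla HEK293H cells was assessed after 17 h compound incubation at 37C, using CellTiter-Glo reagent added after the reporter read and luminescence recorded 30 min later.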

Assay [19] concerns the target Peroxisome proliferator-activated receptor gamma (Homo sapiens) (UniProt P37231). As to the kind of experiment: qHTS assay to identify small molecule antagonists of the peroxisome proliferator-activated receptor gamma (PPARg) signaling pathway (AID 743191; calls by dose curve; note: series mostly up to about 63 µM; nearly all actives have a fitted effect of over 30% in size). In short, it runs like this:
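GeneBLAzer PPARg UAS-bla HEK293H cells, 5 h post-plating, exposed to compounds 17 h at 37C. LiveBLAzer B/G FRET substrate added for 1 h at room temperature; beta-lactamase reporter read by fluorescence intensity.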

The structures appear in SMILES notation. Several values for one entry are separate records, joined by “and”; a condition that tells them apart may be missing. Equal entries are not always repeated. Results filed as inconclusive are left out. Some structures have more than one record in an assay (separate samples or runs), and their calls can disagree. Activity calls are given as the source filed them. Unless noted, calls come from the whole dose curve; as a rule, active = well fitted curve in the direction sought with a large enough effect in the repeat runs; inconclusive = weak or mixed curves; inactive = no such curve, though single readings can be large; an effect the other way counts as inactive or inconclusive.
% is set by controls: 0 for no effect and ±100 for the full control effect.

Peroxisome proliferator-activated receptor gamma (Homo sapiens), sequence (P37231 whole entry, looked up): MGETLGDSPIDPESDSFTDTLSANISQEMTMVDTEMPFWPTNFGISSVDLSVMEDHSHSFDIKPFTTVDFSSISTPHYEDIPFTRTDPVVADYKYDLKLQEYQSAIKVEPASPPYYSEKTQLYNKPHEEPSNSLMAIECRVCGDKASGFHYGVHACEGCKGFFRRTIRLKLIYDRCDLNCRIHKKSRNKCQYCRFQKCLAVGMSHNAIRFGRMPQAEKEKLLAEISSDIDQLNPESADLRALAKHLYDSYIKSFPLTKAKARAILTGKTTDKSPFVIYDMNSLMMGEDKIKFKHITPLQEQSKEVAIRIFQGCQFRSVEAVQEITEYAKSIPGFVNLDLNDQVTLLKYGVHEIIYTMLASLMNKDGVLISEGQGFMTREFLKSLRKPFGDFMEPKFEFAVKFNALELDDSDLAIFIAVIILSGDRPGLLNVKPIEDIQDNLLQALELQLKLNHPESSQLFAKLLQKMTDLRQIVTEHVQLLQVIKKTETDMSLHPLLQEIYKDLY
Aromatase (Homo sapiens), sequence (P11511 whole entry, looked up): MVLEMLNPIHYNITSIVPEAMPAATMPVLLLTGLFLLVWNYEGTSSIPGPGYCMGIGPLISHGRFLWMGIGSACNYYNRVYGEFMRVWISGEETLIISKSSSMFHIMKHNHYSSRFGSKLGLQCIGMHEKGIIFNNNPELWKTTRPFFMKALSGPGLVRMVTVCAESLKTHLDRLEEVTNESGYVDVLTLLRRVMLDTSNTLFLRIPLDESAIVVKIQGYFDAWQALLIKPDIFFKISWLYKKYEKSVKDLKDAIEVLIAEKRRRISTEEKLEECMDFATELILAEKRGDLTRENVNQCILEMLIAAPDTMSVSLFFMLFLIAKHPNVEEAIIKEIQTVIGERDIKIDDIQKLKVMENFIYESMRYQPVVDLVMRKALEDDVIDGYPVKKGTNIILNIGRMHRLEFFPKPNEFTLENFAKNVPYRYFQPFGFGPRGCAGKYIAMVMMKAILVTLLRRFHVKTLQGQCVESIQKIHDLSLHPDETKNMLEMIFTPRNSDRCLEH

Consider `CCCCCCCCCCCCS`, for which the Potency entry in assay [1], in assay [2], in assay [3], in assay [5], in assay [6] and in assay [7] was “inactive” each time. The Potency entry (in assay [8]; in the assay with Aromatase (Homo sapiens); in assay [9]; in assay [10]; in assay [14]; in assay [17]) was “inactive” in each case. For the same molecule, the result in [4], in assay [11], in assay [12], in assay [13], in assay [15] and in [16] was inactive. The outcome in assay [18] was inactive.

On to `CCCCC(CC)COC(=O)CCCCC(=O)OCC(CC)CCCC` (stereo not drawn), for which the Potency result in assay [1], in assay [2], in assay [3], in assay [5], in assay [6] and in assay [7] was “inactive” in each case. The Potency result (in assay [8]; with Aromatase (Homo sapiens); in [9]; in [10]; in [14]) was “inactive” throughout. Moreover, the result in [4], in assay [11], in assay [12], in assay [13], in assay [15] and in assay [16] was inactive. In assay [18], the molecule was called inactive.

Regarding `CCCCCOC(C)=O`, the Potency entry in assay [1], in assay [2], in [3], in [5], in assay [6] and in [7] was “inactive” in each case. Further, the Potency entry (in assay [8]; with Aromatase (Homo sapiens); in [9]; in assay [10]; in assay [14]) was “inactive” throughout. Further, the molecule was classed as inactive in assay [4], in [11], in assay [12], in assay [13], in [15] and in [16]. Further, the result in [18] was inactive.

Take `COc1ccc(NC(C)=O)cc1N`: the Potency entry (in assay [1]; in assay [2]; in assay [3]; in assay [7]; in assay [8]; with Aromatase (Homo sapiens)) was “inactive” throughout. Besides, the Potency result in assay [9], in assay [10] and in [14] was “inactive” throughout. The call in [4], in [11], in assay [12], in assay [19], in assay [13] and in assay [15] was inactive. The result in assay [16] and in assay [18] was inactive. The Potency in assay [5] was 54.7 µM [activator] (active) and inactive; in assay [6], 54.3 µM (active) and inactive.

As for `Cc1ccc2oc(=O)ccc2c1`, the Potency entry in assay [1], in assay [2], in assay [3], in assay [5], in assay [6] and in assay [7] was “inactive” each time. The Potency entry (in assay [8]; with Aromatase (Homo sapiens); in assay [9]; in [10]; in assay [14]; in assay [17]) was “inactive” in each case. The molecule was classed as inactive in assay [4], in [11], in assay [12], in assay [19], in assay [13] and in assay [16]. Moreover, the outcome in assay [18] was inactive.

`c1ccc2scnc2c1`: the Potency entry in assay [1], in assay [2], in assay [3], in [5], in assay [6] and in assay [7] was “inactive” in each case. Also, the Potency entry (in assay [8]; with Aromatase (Homo sapiens); in [9]; in assay [14]; in assay [17]) was “inactive” each time. In addition, the molecule was called inactive in assay [4], in [11], in assay [12], in assay [19], in assay [13] and in assay [15]. In addition, the call in assay [16] and in assay [18] was inactive. Further, the Potency result in assay [10] is “inactive and 19.3 µM (active)”.

Regarding `CCN(CC)CCCC(C)Nc1ccnc2cc(Cl)ccc12` (stereo not drawn), the Potency in assay [1] was 26.6 µM (active). Besides, the activity, negative = inhibition in assay [1] is -19.4% [at 8.44 µM] (inactive). For the same molecule, the Potency result in [2], in [3], in assay [5], in assay [6], in assay [7] and in assay [8] was “inactive” each time. Also, the Potency result (with Aromatase (Homo sapiens); in assay [9]; in assay [10]) was “inactive” each time. The call in [4], in [11], in assay [12], in [19], in assay [13] and in [16] was inactive. The result in assay [18] was inactive. Besides, the activation in [14] is -11.9% [at 8.36 µM] (inactive). Besides, the viability change, negative = cytotoxic in assay [15] is -7.65% [at 8.36 µM] (inactive).
